The nature of assay [1]: compounds binding Alexa647 anti-His antibody – biochemical, small-molecule microarray, 635 nm fluorescence, artefact control for SMM control protein annotation, primary screen (AID 1128).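 Note: score merges feature fluorescence with signal-to-noise for each printed compound spot.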 Particulars: higher = more signal.
For assay [2], the system named is Human papillomavirus type 1a E7 protein (residues 1-88). Put plainly: HPV1a E7 small-molecule binders, primary screen, biochemical, small-molecule microarray, residues 1-88, 635 nm (AID 1129). Particulars: small-molecule microarray binding, fluorescence 635 nm; higher = more signal.
For assay [3], the target named is Focal adhesion kinase 1 (Homo sapiens) (UniProt Q05397). Put plainly: PTK2 protein binding on printed compound slides – biochemical, small-molecule microarray, 635/667 nm fluorescence, BSA, DTT, primary screen (AID 1130).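 Note: composite of spot emission at 667 nm and signal to noise over triplicate slides.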 The settings on record: 635 nm fluorescence, higher = more signal.
Chain of Focal adhesion kinase 1 (Homo sapiens) (Q05397 whole entry, looked up): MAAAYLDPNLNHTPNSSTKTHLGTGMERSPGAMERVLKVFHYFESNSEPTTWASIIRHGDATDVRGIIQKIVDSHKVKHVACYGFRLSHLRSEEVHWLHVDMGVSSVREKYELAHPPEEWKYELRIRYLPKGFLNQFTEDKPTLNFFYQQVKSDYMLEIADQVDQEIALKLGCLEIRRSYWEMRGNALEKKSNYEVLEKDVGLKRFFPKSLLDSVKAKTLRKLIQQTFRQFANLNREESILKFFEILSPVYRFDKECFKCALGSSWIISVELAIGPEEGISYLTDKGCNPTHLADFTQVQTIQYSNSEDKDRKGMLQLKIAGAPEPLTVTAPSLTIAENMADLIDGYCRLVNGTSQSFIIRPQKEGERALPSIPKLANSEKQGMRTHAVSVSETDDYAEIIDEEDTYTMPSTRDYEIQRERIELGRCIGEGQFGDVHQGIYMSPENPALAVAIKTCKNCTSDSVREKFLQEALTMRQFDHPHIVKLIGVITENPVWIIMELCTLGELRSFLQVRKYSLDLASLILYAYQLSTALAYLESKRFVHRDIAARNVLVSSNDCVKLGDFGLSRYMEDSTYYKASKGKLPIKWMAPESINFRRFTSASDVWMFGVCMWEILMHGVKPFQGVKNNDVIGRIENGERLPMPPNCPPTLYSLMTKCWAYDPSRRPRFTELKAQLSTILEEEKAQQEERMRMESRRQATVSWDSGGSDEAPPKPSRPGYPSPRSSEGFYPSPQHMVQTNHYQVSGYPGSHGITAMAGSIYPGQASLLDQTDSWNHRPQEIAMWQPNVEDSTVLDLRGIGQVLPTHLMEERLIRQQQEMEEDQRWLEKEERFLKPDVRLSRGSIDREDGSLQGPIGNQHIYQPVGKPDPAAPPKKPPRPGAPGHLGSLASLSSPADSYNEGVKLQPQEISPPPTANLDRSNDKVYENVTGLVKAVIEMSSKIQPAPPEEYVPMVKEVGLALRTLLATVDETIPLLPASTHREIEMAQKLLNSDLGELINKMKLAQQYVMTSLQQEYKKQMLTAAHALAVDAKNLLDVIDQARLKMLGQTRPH
Assay [4] concerns Fibrinogen (Alexa647-labelled). Put plainly: Alexa647-fibrinogen binding to printed small molecules – biochemical, small-molecule microarray, 635/667 nm fluorescence, artefact control for SMM control-protein annotation, profiling panel (AID 1131).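 Note: z-score merges 667 nm fluorescence with per-spot signal-to-noise over triplicate slides.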 The settings on record: fibrinogen-A647 binding fluorescence, higher = more signal.
In assay [5] the target is Follistatin (Homo sapiens) (UniProt P19883). Nature of the assay: FST protein binding to printed compounds – biochemical, small-molecule microarray, 635/667 nm fluorescence, primary screen (AID 1132). Particulars: 635 nm fluorescence, higher = more signal.
Chain of Follistatin (Homo sapiens) (P19883 whole entry, looked up): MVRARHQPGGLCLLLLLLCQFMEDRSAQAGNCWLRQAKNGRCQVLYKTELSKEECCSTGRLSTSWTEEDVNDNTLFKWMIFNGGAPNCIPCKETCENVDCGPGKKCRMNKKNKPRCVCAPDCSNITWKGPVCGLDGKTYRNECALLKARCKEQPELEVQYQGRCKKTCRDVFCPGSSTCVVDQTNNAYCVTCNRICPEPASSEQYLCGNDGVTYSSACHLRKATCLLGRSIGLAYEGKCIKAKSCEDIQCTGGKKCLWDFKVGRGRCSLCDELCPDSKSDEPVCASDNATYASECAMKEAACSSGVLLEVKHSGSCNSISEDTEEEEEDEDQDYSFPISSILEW
The target in assay [6] is Fibroblast growth factor 2 (Homo sapiens) (UniProt P09038). Put plainly: basic fibroblast growth factor binding to printed compounds – biochemical, small-molecule microarray, 635/667 nm fluorescence, primary screen (AID 1133). Particulars: FGF2, fluorescence 635/667, higher = more signal.
Chain of Fibroblast growth factor 2 (Homo sapiens) (P09038 whole entry, looked up): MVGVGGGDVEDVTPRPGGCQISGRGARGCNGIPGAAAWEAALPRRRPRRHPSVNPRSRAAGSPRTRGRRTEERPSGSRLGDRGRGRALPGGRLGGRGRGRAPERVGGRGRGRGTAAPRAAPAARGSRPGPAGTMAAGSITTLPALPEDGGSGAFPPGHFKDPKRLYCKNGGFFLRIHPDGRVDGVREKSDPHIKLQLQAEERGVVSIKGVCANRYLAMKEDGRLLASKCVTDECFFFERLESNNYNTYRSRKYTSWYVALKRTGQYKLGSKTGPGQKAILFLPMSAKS
Assay [7] in a line: JC-1 mitochondrial potential readout, lung cancer cells – cell-based, A549, JC-1 fluorescence, basal, 24 h, 100 nL, profiling panel (AID 1138).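 Note: A549 lung adenocarcinoma cells under basal conditions with no added stimulus; test concentration not given here.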 Particulars: higher = more signal.
A further assay concerns Lefty1. Put plainly: Lefty1 protein binding to printed compounds – biochemical, small-molecule microarray, 635/667 nm fluorescence, primary screen (AID 1139). Particulars: fluorescence 635/667, higher = more signal.
The test system of assay [8] is wheat germ agglutinin (Triticum aestivum), Alexa647-labelled. Put plainly: Alexa647-WGA lectin binding to printed small molecules – biochemical, small-molecule microarray, 635/667 nm fluorescence, artefact control for SMM control-protein annotation, profiling panel (AID 1140).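 Note: score merges 667 nm feature emission with signal to noise over triplicate slides.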 The settings on record: WGA-A647 binding, 635 nm fluorescence, higher = more signal.
Assay [9] addresses Luciferin 4-monooxygenase (Photinus pyralis) (UniProt P08659). Nature of the assay: inhibition of purified Photinus pyralis luciferase – biochemical, luminescence, purified enzyme, 2006 set, primary screen (AID 1141).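 Note: cell-free assay with purified firefly luciferase at 100 ng per well in PBS; test concentration not given here.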 The settings on record: purified firefly luciferase, SteadyGlo luminescence, 30 min; higher = more signal, called active from +8 up or from −8 down.
Assay [10] concerns Wnt5a (protein binding on small-molecule microarray). Put plainly: small molecules binding Wnt5a protein – biophysical, small-molecule microarray, 635/667 nm fluorescence, primary screen (AID 1142).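 Note: fluorescence read at 667 nm with signal to noise per printed feature.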 Particulars: 635 nm fluorescence, higher = more signal.
The nature of assay [11]: ATP-based viability of Huh7 replicon cells – cell-based, CellTiter-Glo luminescence, basal, 48 h, cytotoxicity control for HCV replication inhibitor project, primary screen (AID 1143).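 Note: Huh7 hepatoma cells carrying a hepatitis C replication reporter with no stimulus; test concentration not given here.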 Particulars: higher = more signal, called active from +8 up or from −8 down. Background: Replicon systems follow genome replication, usually without infectious particles.
The nature of assay [12]: Pseudomonas biofilm growth suppression – PAO1 strain, BacTiter-Glo luminescence, LB-PBS, primary screen (AID 1144). Particulars: P. aeruginosa PAO1 biofilm, 12 h, higher = more signal.
Assay [13] is described as follows: basal CRE-LacZ reporter activity in PC12 – cell-based, unstimulated, primary screen (AID 1145). Particulars: no forskolin, luminescence, 4.5 h, higher = more signal, called active from +8 up or from −8 down.
Assay [14] can be described thus: forskolin-driven CRE-LacZ activity in PC12 – cell-based, CRE-LacZ reporter, forskolin-stimulated, primary screen (AID 1146).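 Note: PC12 cells with 6xCRE LacZ reporter stimulated by forskolin 10 µM; beta-galactosidase reporter signal reflecting CREB driven transcription.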 The settings on record: luminescence, 4.5 h, higher = more signal, called active from +8 up or from −8 down.
Assay [15] concerns the target Streptavidin (Streptomyces avidinii) (UniProt P22629). Put plainly: compounds binding control protein streptavidin – biophysical, small-molecule microarray, 635/667 nm fluorescence, artefact control for SMM compound annotation, primary screen (AID 1147).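 Note: signal reflects streptavidin binding to arrayed compounds as a control protein.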 Particulars: higher = more signal.
Assay [16] is described as follows: probe aInhba binding on compound microarray – biochemical, small-molecule microarray, 635/667 nm fluorescence, primary screen (AID 1148).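 Note: score merges 667nm spot fluorescence with signal-to-noise for antibody binding to printed compounds.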 The settings on record: higher = more signal.
For assay [17], the target named is Torsin-1A (Homo sapiens) (UniProt O14656). Nature of the assay: TOR1A wild-type binding on microarray – cell lysate, small-molecule microarray, lysate, 635/667 nm, primary screen (AID 1149). Particulars: COS7 hTOR1A-WT lysate, 635 nm fluorescence, higher = more signal.
Chain of Torsin-1A (Homo sapiens) (O14656 whole entry, looked up): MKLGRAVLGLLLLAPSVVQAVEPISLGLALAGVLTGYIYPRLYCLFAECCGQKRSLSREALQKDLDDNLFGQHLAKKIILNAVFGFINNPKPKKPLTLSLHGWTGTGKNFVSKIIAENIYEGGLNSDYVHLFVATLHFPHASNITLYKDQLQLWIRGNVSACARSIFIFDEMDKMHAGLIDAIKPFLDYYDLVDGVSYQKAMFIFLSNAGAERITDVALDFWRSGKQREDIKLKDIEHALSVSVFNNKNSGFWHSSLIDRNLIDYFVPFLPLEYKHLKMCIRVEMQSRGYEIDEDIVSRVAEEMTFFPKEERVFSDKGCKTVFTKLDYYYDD
The target is the same in assay [18]. Put plainly: torsin A mutant lysate binding on microarrays – cell lysate, small-molecule microarray, COS7 lysate, 635/667 nm fluorescence, primary screen (AID 1150).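 Note: score pools 667 nm emission and signal to noise measuring lysate protein binding.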 Particulars: COS7 hTOR1A mutant lysate, 635 nm fluorescence, higher = more signal.
The subject of assay [19] is Sonic hedgehog protein (Shh). Nature of the assay: Sonic hedgehog microarray binding compounds – biochemical, small-molecule microarray, 635/667 nm fluorescence, primary screen (AID 1151).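 Note: Shh protein binding to compounds spotted on small-molecule microarray slides; score combines spot fluorescence intensity with signal-to-noise across triplicate slides.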 Particulars: 635 nm fluorescence, higher = more signal.

SMILES strings stand for the structures. Active and inactive are the calls of the source. Unless noted, the rule behind the calls is not given here.

Chain of Luciferin 4-monooxygenase (Photinus pyralis) (P08659 whole entry, looked up): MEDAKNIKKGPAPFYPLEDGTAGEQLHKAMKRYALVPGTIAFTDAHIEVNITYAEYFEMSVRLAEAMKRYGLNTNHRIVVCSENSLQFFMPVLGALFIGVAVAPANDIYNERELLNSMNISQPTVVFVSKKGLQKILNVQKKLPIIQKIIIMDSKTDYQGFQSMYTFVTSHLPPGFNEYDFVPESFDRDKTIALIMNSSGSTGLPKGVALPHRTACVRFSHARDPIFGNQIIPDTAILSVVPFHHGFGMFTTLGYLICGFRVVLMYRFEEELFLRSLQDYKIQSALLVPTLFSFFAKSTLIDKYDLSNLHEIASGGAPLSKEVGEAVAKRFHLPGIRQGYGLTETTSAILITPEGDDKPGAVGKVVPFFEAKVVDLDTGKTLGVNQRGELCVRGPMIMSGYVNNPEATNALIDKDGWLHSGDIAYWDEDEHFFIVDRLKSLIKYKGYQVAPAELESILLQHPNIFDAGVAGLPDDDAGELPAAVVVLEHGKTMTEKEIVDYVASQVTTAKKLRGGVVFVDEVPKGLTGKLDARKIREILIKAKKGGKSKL
Chain of Streptavidin (Streptomyces avidinii) (P22629 whole entry, looked up): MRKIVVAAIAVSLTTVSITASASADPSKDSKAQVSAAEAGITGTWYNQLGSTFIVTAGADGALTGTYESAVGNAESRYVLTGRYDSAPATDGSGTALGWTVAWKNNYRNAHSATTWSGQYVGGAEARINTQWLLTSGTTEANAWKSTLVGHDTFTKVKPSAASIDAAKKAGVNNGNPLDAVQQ

Consider `Cn1c(=O)n2n(c1=O)[C@H]1[C@H](O)[C@@H]3O[C@@H]3C(=O)[C@H]1CC2`, for which the composite z-score in [1] is -0.0542; in [2], 0.827; in [3], -0.515; in assay [4] it was 0.289; in [5], 0.537; in [6] it was 0.348. The composite z-score with Lefty1 was 0.455; in [8], 0.138; in assay [10], 0.0242; in assay [15], 0.924; in assay [16], -0.041; with Torsin-1A (Homo sapiens) [17], 0.961. The composite z-score with Torsin-1A (Homo sapiens) [18] worked out at 0.198; in [19] it was 0.537. The z-score in assay [7] is -0.572; in [9], -0.28 (inactive); in assay [11], 0.0801 (inactive); in assay [12], 0.0513 (inactive); in assay [13], -1.29 (inactive); in assay [14], -0.69 (inactive).
Consider `CON=C[C@@H](C)[C@H](OCc1ccccc1)C(C)C`, for which the composite z-score in assay [1] is -0.032; in [2] it was -1.2; in [3] it was 0.119; in [4] it was -0.734; in assay [5] it was 0.359; in assay [6] it was 0.211. For the same compound, the composite z-score in the assay with Lefty1 is 0.347; in assay [8] it was -0.195; in assay [10] it was 0.103; in assay [15], -0.0087; in [16], -0.0963; in the assay with Torsin-1A (Homo sapiens) [17] it was 0.537. The composite z-score was -0.253 in the assay with Torsin-1A (Homo sapiens) [18] and 0.224 in assay [19]. Further, the z-score in assay [7] was -1.1; in [9], 0.592 (inactive); in assay [11], -1.83 (inactive); in [12], -1.54 (inactive); in [13], 0.987 (inactive); in assay [14], -0.278 (inactive).
As to `Cc1ccc(S(=O)(=O)N[C@@H]2COC(=O)[C@@H](C)COC(=O)CC=C[C@H]2C)cc1`, the composite z-score is 0.204 in assay [1]; 0.389 in [2]; -0.033 in assay [3]; 0.466 in assay [4]; 0.516 in assay [5]; 0.636 in [6]. Further, the composite z-score is 0.383 in the assay on Lefty1; -0.0537 in assay [8]; -0.278 in assay [10]; 0.095 in assay [15]; 0.0633 in [16]; 0.399 with Torsin-1A (Homo sapiens) [17]. In addition, the composite z-score in the assay with Torsin-1A (Homo sapiens) [18] was 0.366; in assay [19], 0.472. Further, the z-score in assay [7] is 0.493; in [9], -0.836 (inactive); in assay [11], 0.215 (inactive); in assay [12], -0.736 (inactive); in assay [13], -0.116 (inactive); in assay [14], -0.549 (inactive).
On to `CC(C)CON=C1C[C@@H](O)[C@@H](O)[C@@H]2[C@@H]3C(=O)N(c4cccc(Oc5ccccc5)c4)C(=O)[C@@H]3CC[C@@H]12`, for which the composite z-score in assay [1] was 0.89; in assay [2] it was 0.762; in [3], 0.0599; in assay [4], 1.02; in assay [5] it was 0.266; in assay [6], 0.314. The composite z-score with Lefty1 is 0.13; in assay [8] it was 0.561; in [10], 0.0462; in assay [15], 0.977; in assay [16], -0.016; with Torsin-1A (Homo sapiens) [17], 0.486. For the same compound, the composite z-score in the assay with Torsin-1A (Homo sapiens) [18] came out at 0.181; in assay [19] it was 1.7. Besides, the z-score in assay [7] is -0.289; in [9] it was -0.172 (inactive); in [11] it was -1.26 (inactive); in assay [12], 0.272 (inactive); in assay [13], -0.11 (inactive); in assay [14], 0.0421 (inactive).
Regarding `O=C(NN=C1C[C@@H](O)[C@@H](O)[C@@H]2[C@@H]3C(=O)N(Cc4ccccc4)C(=O)[C@@H]3CC[C@@H]12)OCc1ccccc1`, the composite z-score in assay [1] is 0.298; in [2], -0.0375; in assay [3], -0.0741; in assay [4], 0.272; in [5], 0.165; in [6], 0.242. The composite z-score is 0.321 in the assay with Lefty1; -0.148 in [8]; -0.0896 in assay [10]; -0.418 in assay [15]; -0.239 in [16]; 0.815 in the assay with Torsin-1A (Homo sapiens) [17]. Further, the composite z-score is 0.819 with Torsin-1A (Homo sapiens) [18] and -0.0067 in [19]. The z-score in assay [7] is 0.257; in assay [9], 0.472 (inactive); in [11], -0.381 (inactive); in [12], -0.526 (inactive); in assay [13] it was 0.248 (inactive); in [14], 0.121 (inactive).

The values above are taken from PubChem BioAssay.
